# Assay outcomes deposited in PubChem by National Center for Advancing Translational Sciences (NCATS).
# HepG2 tox = qHTS for Inhibitors of TGF-b: Cytotox Counterscreen | HepG2 CAGA-GFP viability, ATP luminescence, 18 h | Potency, µM (highest dose often 46.1 µM), actives largely listed as cytotoxic | actives 0.76% (n = 410,000)
#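 CellTiter-Glo luminescence gave cytotoxicity after 18 hours at 37 degrees C. The cells were HepG2 CAGA-GFP in 1% FBS DMEM, stimulated with 500 pg/mL TGF-beta after compound addition. %Activity was normalised to no-cell wells (complete cell-killing) and DMSO (no toxicity), and curves were fitted and classified.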
# TDP1 cell noCPT = qHTS for Inhibitors of human tyrosyl-DNA phosphodiesterase 1 (TDP1): qHTS in cells in absence of CPT | DT40 Tdp1-/- hTDP1 cells, no CPT, ATP luminescence, 48 h | Potency, µM (highest dose often 46.2 µM), hits mostly inhibitors | actives 15% (n = 420,000) | AID 686978, 2013; also: nearly all actives have a fitted effect of over 55% in size
#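 Chicken DT40 Tdp1-/- cells stably complemented with human TDP1 were seeded at 400 cells/well with DMSO in place of 20 nM camptothecin. After compound pinning, cells grew at least 48 hr at 37 °C; viability read by CellTiter-Glo luminescence.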
# TDP1 cell CPT = qHTS for Inhibitors of human tyrosyl-DNA phosphodiesterase 1 (TDP1): qHTS in cells in presence of CPT | chicken DT40 Tdp1-/-;hTDP1 cells + 20 nM CPT, ATP luminescence, 48 h | Potency, µM (top dose mostly 46.2 µM), actives largely listed as inhibitors | actives 12% (n = 420,000) | AID 686979, 2013; also: nearly all actives have a fitted effect of over 55% in size
#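 Chicken DT40 Tdp1-/- cells complemented with human TDP1, 400 cells/well, exposed to compounds plus 20 nM camptothecin for at least 48 h at 37 C; viability read as ATP content by CellTiter-Glo luminescence.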
# S-ASM inh = Inhibitors of Secretory Acid Sphingomyelinase (S-ASM): qHTS; Potency, µM (highest dose often 57.5 µM), actives largely listed as inhibitors; placental ASM, HMU-PC fluorogenic substrate, 60 min; actives 0.006% (n = 340,000); AID 504937, 2011; Sphingomyelin phosphodiesterase (Homo sapiens), P17405
# Target sequence (P17405 47-631 limits assumed): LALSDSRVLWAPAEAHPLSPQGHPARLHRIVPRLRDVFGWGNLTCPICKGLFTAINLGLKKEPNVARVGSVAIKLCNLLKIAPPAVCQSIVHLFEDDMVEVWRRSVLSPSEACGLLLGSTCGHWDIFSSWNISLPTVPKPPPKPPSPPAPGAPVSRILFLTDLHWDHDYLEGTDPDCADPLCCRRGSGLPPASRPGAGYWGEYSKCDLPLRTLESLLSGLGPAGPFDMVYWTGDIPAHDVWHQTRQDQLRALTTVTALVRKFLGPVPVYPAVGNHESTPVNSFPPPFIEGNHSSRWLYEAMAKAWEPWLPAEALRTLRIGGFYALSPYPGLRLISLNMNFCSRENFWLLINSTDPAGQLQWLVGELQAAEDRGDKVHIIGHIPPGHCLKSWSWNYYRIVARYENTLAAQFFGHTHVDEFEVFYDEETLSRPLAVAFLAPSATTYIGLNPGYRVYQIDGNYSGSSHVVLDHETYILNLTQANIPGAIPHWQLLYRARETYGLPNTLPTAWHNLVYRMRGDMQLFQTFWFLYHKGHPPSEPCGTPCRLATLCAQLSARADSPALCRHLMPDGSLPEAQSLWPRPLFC
#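 Human placenta-derived ASM enzyme was preincubated with compound for 10 minutes at room temperature, then given fluorogenic substrate HMU-PC0 (9 uM final) for 60 minutes at 37 °C; a pH 10 stop preceded fluorescence reading at Ex 386/Em 447 nm.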
# IL1B secr inh = qHTS for Inhibitors of Inflammasome Signaling: IL-1-beta AlphaLISA Primary Screen. THP-1 LPS/ATP IL-1B secretion, AlphaLISA, 16 h; stronger effect = lower value. activity change, % at 57.5 µM. actives 4.7% (n = 360,000). AID 743279, 2014; in the data active = activity change below about -50%; inconclusive = mostly about -30% to -49%
#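 Secreted IL-1B measured by AlphaLISA bead assay after 16 h compound exposure of THP-1 cells; compounds (final up to 57.5 uM) added 1 h before LPS (250 ng/mL) and ATP (1.25 mM) stimulation; lower signal means less secretion.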
# TGFb inhibitor = qHTS for Inhibitors of TGF-b | actives 1.2% (n = 410,000) | AID 588855, 2011 | Potency, µM (doses to about 46.1 µM), actives largely listed as inhibitors | HepG2 CAGA-GFP TGF-b/SMAD3 reporter, GFP fluorescence, 18 h; TGF-beta stimulated, 500 pg/mL final; also: nearly all actives have a fitted effect of over 65% in size
#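 TGF-beta reporter screen: HEPG2 CAGA-GFP, 1% FBS, 500 pg/mL TGF-beta final, 18 h; per-cell GFP summed per well; curves fitted and categorized by class.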
# A number is an active result; i = inactive; ? = inconclusive; nt = no result given. Most compounds without a hit are left out; they make up all but 19% or so of the library. Unless noted, calls follow the shape of the dose curve; as a rule, active = well fitted curve in the direction sought with a large enough effect; inconclusive = small, poorly fitted or top-dose-only effect, or another doubt; inactive = no such curve, though single readings can be large; an effect the other way counts as inactive or inconclusive.
SMILES,HepG2 tox,TDP1 cell noCPT,TDP1 cell CPT,S-ASM inh,IL1B secr inh,TGFb inhibitor
COc1ccc(C(=O)NCC2(c3ccccc3)CCOCC2)cc1[N+](=O)[O-],i,29µM,?,i,i,i
CS(=O)(=O)N(CC(=O)NCc1ccccc1Cl)C1CCCCC1,i,?,i,i,i,i
O=C(c1ccc(Cl)cc1)C1CCN(C(=O)c2ccccc2F)CC1,i,i,i,i,i,i
CCN(CC)S(=O)(=O)c1ccc2c(c1)N(CC(=O)NCc1ccccc1)C(=O)C1CCCCN21 (stereo unspecified),i,i,?,nt,nt,i
O=C(Nc1ccc(S(=O)(=O)N2CCCCC2)cc1)C1CCCN(C(=O)c2ccc(Cl)cc2)C1 (stereo unspecified),i,20.6µM,?,i,i,?
Cc1[nH]n(-c2ccccc2)c(=O)c1C(=O)Nc1ccccc1,i,16.4µM,8.2µM,i,i,i
O=C(Nc1ccc(F)cc1F)c1cc2ccc3cccnc3c2[nH]1,i,?,2.9µM,nt,nt,i
C[C@@H]1COc2cc(N3CCN(Cc4ccccc4F)CC3)ccc2S(=O)(=O)N1,nt,i,i,nt,i,nt
Cc1cc(C)nc(N/N=C/C2=C(N3CCOCC3)C(=C/c3ccccc3)/CC2)n1,i,11.6µM,16.4µM,i,i,?
O=C(c1cccc(F)c1)N1CCN(c2cc(N3CCCCC3)c(F)cc2[N+](=O)[O-])CC1,i,18µM,18µM,i,-74,i
O=C(O)CN1C(=O)C2(OCCO2)c2cc(Br)ccc21,i,i,i,i,i,i
CCOCCOC(=O)c1ccc(NC(=O)C2COc3ccccc3O2)cc1 (stereo unspecified),i,i,i,i,i,?
CC(C)C[C@@H](CN=[N+]=[N-])N1CCN(CCc2ccccc2)CCC1=O,i,13µM,?,nt,nt,i
COc1cccc(-c2cc(C(=O)Nc3ccc(OC)cc3OC)no2)c1,i,i,i,nt,nt,i
Cc1cc(C(=O)COC(=O)c2ccc(N)cc2)c(C)n1-c1c(C)n(C)n(-c2ccccc2)c1=O,i,i,i,i,i,i
COc1ccc(C)cc1S(=O)(=O)N1CCN(c2cccc(Cl)c2)CC1,i,?,21µM,nt,nt,?
C[C@@H]1CN([C@H](C)CO)C(=O)c2cc(NC(=O)Nc3ccc(C(F)(F)F)cc3)ccc2O[C@H]1CN(C)S(=O)(=O)c1ccccc1,i,?,?,i,?,?
O=C(Nc1ccc2oc(-c3cccnc3)nc2c1)c1cc2ccccc2o1,i,i,?,i,i,i
CC(=O)Nc1ccc(Nc2c3c4c(cccc4n(C)c2=O)C(=O)c2ccccc2-3)cc1,i,?,?,i,i,i
COc1cc2[nH]c(=O)n(CCCCCC(=O)NCCc3ccccc3)c(=O)c2cc1OC,i,i,i,nt,nt,?
Cc1cccn2c(=O)c(C(=O)NCc3ccccc3Cl)c(O)nc12,i,23µM,16µM,nt,nt,i
COc1cc(C2C(C#N)=C(N)N(N(C)C)C3=C2C(=O)CC(C)(C)C3)ccc1O (stereo unspecified),i,i,i,i,i,i
Nn1cc(-c2ccccc2)nc1SCC(=O)N1CCN(S(=O)(=O)c2ccc(Cl)cc2)CC1,i,i,i,i,i,i
CN(C)CC1CCC/C(=C\c2ccc(OC(=O)/C=C/c3ccc(Cl)c(Cl)c3)cc2)C1=O (stereo unspecified),i,0.92µM,0.731µM,i,?,i
COc1ccccc1C(=O)C1CCCN(C(=O)CCC(=O)c2ccccc2)C1 (stereo unspecified),i,29.1µM,10.3µM,i,i,i
SMILES,HepG2 tox,TDP1 cell noCPT,TDP1 cell CPT,S-ASM inh,IL1B secr inh,TGFb inhibitor
COc1cccc(CNC(=O)CSc2nnc(C)c3c(C)n(-c4ccccc4)nc23)c1,i,18.4µM,?,nt,nt,?
CCOc1cccc(NCc2cc3c(C(C)(C)C)nn(-c4ccccc4)c3[nH]c2=O)c1,i,i,i,i,i,?
Cc1ccc2c(c1)COc1c3ccc(C(=O)N[C@@H](C)CO)cc3nn1-2,i,?,?,i,i,i
O=C(Nc1ccc(C(F)(F)F)cc1)c1cnc(N2CCN(c3ccccn3)CC2)c2ccccc12,i,?,20.6µM,i,i,i
COc1ncnc2c1NC1=C(S2)C(=NCCC(=O)O)CC(C)(C)C1,i,i,i,i,i,i
CCOc1ccc(-n2nnnc2SCC(=O)NNC(=O)c2ccco2)cc1,i,?,16.4µM,i,i,i
Cc1ccc(CNC(=O)C2CCC(=O)N(CC3CCCCC3)C2)o1 (stereo unspecified),i,i,i,i,i,i
O=C1C(Cl)=C(NCc2ccco2)C(=O)c2ccccc21,i,8.2µM,11.6µM,i,-95.2,11.2µM
CCOc1ccc(CNc2ncc(-c3ccccc3)n2C)cc1,i,?,i,i,i,i
CCCCn1cc(S(=O)(=O)c2ccccc2)c(=O)c2cc(F)c(N3CCN(CCC)CC3)cc21,i,21µM,?,nt,nt,i
CCSc1nnc(NC(=O)C2CCCN(C(=O)c3ccc(Cl)cc3)C2)s1 (stereo unspecified),i,5.17µM,6.51µM,nt,i,i
O=C1Nc2ccccc2/C1=C/c1ccc([N+](=O)[O-])cc1,i,i,i,i,i,i
O=C(CCNC(=O)c1ccc(Cl)cc1)Nc1cc(C(F)(F)F)ccc1N1CCOCC1,i,23µM,26µM,nt,i,i
CC1CN(CCOc2cccc(Oc3ccccc3)c2)CC(C)O1 (stereo unspecified),i,?,?,i,i,i
S=C(Nc1cccc(Cl)c1Cl)NC1CCN(Cc2ccccc2)CC1,i,?,21µM,i,-81,i
CC(=O)N(C1=C(N)C(=O)c2ccccc2C1=O)C(C)C,i,?,?,i,i,i
C[C@@H]1CCCCO[C@@H](CN(C)C(=O)C2CCCCC2)[C@@H](C)CN([C@H](C)CO)C(=O)c2cc(NC(=O)NC3CCCCC3)ccc2O1,i,?,23µM,nt,i,i
